Measured values reported in PubChem BioAssay AID1159580 (chemical genetic matrix, 2015).
Screen size: about 5,500 compounds; about 2,000 (36%) were called active. Another 18% or so got no clear call; they are omitted. The list shows a part of the results. Values without a mark were called inactive. No stated cut-off is given here; in the data, active means normalized growth mostly below about 0.91 (no sharp cut-off); inconclusive means no clear call, values can overlap the other calls; inactive means mostly above about 0.92.

Test: chemical genetic growth profiling, strain panel (AID 1159580);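 further: tested at 20 µM; growth read once vehicle control cultures reached saturation at 30 °C; 1 = growth at the plate median or of vehicle wells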
Conditions: growth OD
[1] = S. cerevisiae deletion strains, locus YAL013W, strain DEP1, stronger effect = lower value
[2] = S. cerevisiae deletion strains, locus YBR229C, strain ROT2, stronger effect = lower value
[3] = S. cerevisiae deletion strains, locus YCL061C, strain MRC1, stronger effect = lower value
[4] = S. cerevisiae deletion strains, locus YDL101C, strain DUN1, stronger effect = lower value
[5] = S. cerevisiae deletion strains, locus YDL134C, strain PPH21, stronger effect = lower value
[6] = S. cerevisiae deletion strains, locus YDR150W, strain NUM1, stronger effect = lower value
[7] = S. cerevisiae deletion strains, locus YEL061C, strain CIN8, stronger effect = lower value
[8] = S. cerevisiae deletion strains, locus YGR078C, strain PAC10, stronger effect = lower value
[9] = S. cerevisiae deletion strains, locus YHR030C, strain SLT2, stronger effect = lower value
[10] = S. cerevisiae deletion strains, locus YHR087W, strain rtc3, stronger effect = lower value
[11] = S. cerevisiae deletion strains, locus YJL187C, strain SWE1, stronger effect = lower value
[12] = S. cerevisiae deletion strains, locus YJR043C, strain POL32, stronger effect = lower value
[13] = S. cerevisiae deletion strains, locus YJR075W, strain HOC1, stronger effect = lower value
[14] = S. cerevisiae deletion strains, locus YKL190W, strain CNB1, stronger effect = lower value
[15] = S. cerevisiae deletion strains, locus YLR039C, strain RIC1, stronger effect = lower value
[16] = S. cerevisiae deletion strains, locus YLR058C, strain SHM2 (second series), stronger effect = lower value
[17] = S. cerevisiae deletion strains, locus YLR085C, strain ARP6, stronger effect = lower value
[18] = S. cerevisiae deletion strains, locus YLR262C, strain YPT6, stronger effect = lower value
[19] = S. cerevisiae deletion strains, locus YML094W, strain GIM5, stronger effect = lower value
[20] = S. cerevisiae deletion strains, locus YMR219W, strain ESC1, stronger effect = lower value
[21] = S. cerevisiae deletion strains, locus YMR263W, strain SAP30, stronger effect = lower value
[22] = S. cerevisiae deletion strains, locus YMR307W, strain GAS1, stronger effect = lower value
[23] = S. cerevisiae deletion strains, locus YNL153C, strain GIM3, stronger effect = lower value
[24] = S. cerevisiae deletion strains, locus YNL298W, strain CLA4 (second series), stronger effect = lower value
[25] = S. cerevisiae deletion strains, locus YNL322C, strain KRE1, stronger effect = lower value
[26] = S. cerevisiae deletion strains, locus YNR030W, strain Alg12, stronger effect = lower value
[27] = S. cerevisiae deletion strains, locus YOL006C, strain TOP1, stronger effect = lower value
[28] = S. cerevisiae deletion strains, locus YPL055C, strain LGE1, stronger effect = lower value
[29] = S. cerevisiae deletion strains, locus YPL241C, strain CIN2, stronger effect = lower value
[30] = S. cerevisiae deletion strains, locus YPR135W, strain CTF4, stronger effect = lower value
[31] = S. cerevisiae strains, strain wild type, stronger effect = lower value

SMILES: N#Cc1ccc(-c2csc(-c3ccc(Oc4ccc(C(F)(F)F)cn4)cc3)n2)cc1
- normalized growth [1]: 0.98
- normalized growth [2]: 1
- normalized growth [3]: 1.01
- normalized growth [4]: 1.03
- normalized growth [5]: 0.986
- normalized growth [6]: 1.01
- normalized growth [7]: 1.01
- normalized growth [8]: 0.996
- normalized growth [9]: 1.03
- normalized growth [10]: 0.984
- normalized growth [11]: 1
- normalized growth [12]: 1.01
- normalized growth [13]: 1.03
- normalized growth [14]: 1.01
- normalized growth [15]: 0.974
- normalized growth [16]: 1
- normalized growth [17]: 1.14
- normalized growth [18]: 0.974
- normalized growth [19]: 0.99
- normalized growth [20]: 1
- normalized growth [21]: 1.03
- normalized growth [22]: 1.32
- normalized growth [23]: 1.02
- normalized growth [24]: 1
- normalized growth [25]: 0.994
- normalized growth [26]: 1
- normalized growth [27]: 1.05
- normalized growth [28]: 0.998
- normalized growth [29]: 1.33 [resistant] (active)
- normalized growth [30]: 0.88
- normalized growth [31]: 0.99

SMILES: Cc1ccc(-c2csc(-c3ccc(Oc4ccc(C(F)(F)F)cn4)cc3)n2)c(C)c1
- normalized growth [1]: 0.995
- normalized growth [2]: 1
- normalized growth [3]: 1.02
- normalized growth [4]: 1.03
- normalized growth [5]: 0.992
- normalized growth [6]: 1.01
- normalized growth [7]: 1
- normalized growth [8]: 1.01
- normalized growth (S. cerevisiae deletion strains, locus YGR229C, strain SMI1, stronger effect = lower value): 0.996
- normalized growth [9]: 1.06
- normalized growth [10]: 0.995
- normalized growth [12]: 1.01
- normalized growth [13]: 1.03
- normalized growth [14]: 0.993
- normalized growth [15]: 1.03
- normalized growth [16]: 1
- normalized growth [17]: 1.17
- normalized growth [18]: 0.996
- normalized growth [19]: 1
- normalized growth [20]: 0.998
- normalized growth [21]: 1.03
- normalized growth [22]: 1.24
- normalized growth [23]: 1.02
- normalized growth [24]: 1
- normalized growth [25]: 1
- normalized growth [26]: 1
- normalized growth [28]: 1.01
- normalized growth [29]: 1.03
- normalized growth [30]: 0.966
- normalized growth [31]: 0.988

SMILES: C/C(=N/NC(=S)Nc1ccc(C(C)C)cc1)c1ccco1
- normalized growth [1]: 0.906 (active)
- normalized growth [2]: 0.859 (active)
- normalized growth [3]: 0.909 (active)
- normalized growth [4]: 0.905
- normalized growth [5]: 0.629 (active)
- normalized growth [6]: 0.805
- normalized growth [7]: 0.433 (active)
- normalized growth [8]: 0.864 (active)
- normalized growth [9]: 0.242 (active)
- normalized growth [10]: 0.817 (active)
- normalized growth [11]: 0.866 (active)
- normalized growth [12]: 0.937
- normalized growth [13]: 0.879 (active)
- normalized growth [14]: 0.583 (active)
- normalized growth [15]: 0.487 (active)
- normalized growth [16]: 0.967
- normalized growth [17]: 0.158 (active)
- normalized growth [18]: 0.617 (active)
- normalized growth [19]: 0.687 (active)
- normalized growth [20]: 0.93 (active)
- normalized growth [21]: 0.892 (active)
- normalized growth [22]: 0.376 (active)
- normalized growth [23]: 0.875 (active)
- normalized growth [24]: 0.437 (active)
- normalized growth [25]: 0.991
- normalized growth [26]: 0.609 (active)
- normalized growth [27]: 0.17 (active)
- normalized growth [28]: 0.847
- normalized growth [29]: 0.516 (active)
- normalized growth [30]: 0.398 (active)
- normalized growth [31]: 0.741 (active)

SMILES: O/N=C(/c1ccc(Cl)cc1)c1cc2ccccc2o1
- normalized growth (S. cerevisiae deletion strains, locus YAR019C, strain CDC15, stronger effect = lower value): 0.936
- normalized growth (S. cerevisiae deletion strains, locus YBL105C, strain PKC1, stronger effect = lower value): 0.946
- normalized growth (S. cerevisiae deletion strains, locus YBR135W, strain CKS1, stronger effect = lower value): 0.939
- normalized growth (S. cerevisiae deletion strains, locus YBR136W, strain MEC1, stronger effect = lower value): 0.945
- normalized growth (S. cerevisiae deletion strains, locus YBR160W, strain CDC28, stronger effect = lower value): 0.957
- normalized growth (S. cerevisiae deletion strains, locus YDL017W, strain CDC7, stronger effect = lower value): 0.946
- normalized growth (S. cerevisiae deletion strains, locus YDL028C, strain MPS1, stronger effect = lower value): 0.948
- normalized growth [4]: 0.964
- normalized growth (S. cerevisiae deletion strains, locus YDL108W, strain KIN28, stronger effect = lower value): 0.943
- normalized growth (S. cerevisiae deletion strains, locus YDL132W, strain cdc53, stronger effect = lower value): 0.962
- normalized growth (S. cerevisiae deletion strains, locus YDL214C, strain PRR2, stronger effect = lower value): 0.887
- normalized growth (S. cerevisiae deletion strains, locus YDR052C, strain DBF4, stronger effect = lower value): 0.93
- normalized growth (S. cerevisiae deletion strains, locus YDR054C, strain cdc34, stronger effect = lower value): 0.947
- normalized growth (S. cerevisiae deletion strains, locus YDR226W, strain ADK1, stronger effect = lower value): 0.916
- normalized growth (S. cerevisiae deletion strains, locus YDR477W, strain SNF1, stronger effect = lower value): 0.847
- normalized growth (S. cerevisiae deletion strains, locus YER123W, strain YCK3, stronger effect = lower value): 0.883
- normalized growth (S. cerevisiae deletion strains, locus YER133W, strain GLC7, stronger effect = lower value): 0.813
- normalized growth (S. cerevisiae deletion strains, locus YFL009W, strain cdc4, stronger effect = lower value): 0.963
- normalized growth (S. cerevisiae deletion strains, locus YFL029C, strain CAK1, stronger effect = lower value): 0.94
- normalized growth (S. cerevisiae deletion strains, locus YFR003C, strain YPI1, stronger effect = lower value): 0.943
- normalized growth (S. cerevisiae deletion strains, locus YFR019W, strain FAB1, stronger effect = lower value): 0.904
- normalized growth (S. cerevisiae deletion strains, locus YFR028C, strain CDC14, stronger effect = lower value): 0.956
- normalized growth (S. cerevisiae deletion strains, locus YGR040W, strain KSS1, stronger effect = lower value): 0.852
- normalized growth (S. cerevisiae deletion strains, locus YGR052W, strain FMP48, stronger effect = lower value): 0.789
- normalized growth (S. cerevisiae deletion strains, locus YGR092W, strain DBF2, stronger effect = lower value): 0.748
- normalized growth [9]: 0.526 (active)
- normalized growth (S. cerevisiae deletion strains, locus YHR079C, strain IRE1, stronger effect = lower value): 0.851
- normalized growth (S. cerevisiae deletion strains, locus YHR082C, strain KSP1, stronger effect = lower value): 0.877
- normalized growth (S. cerevisiae deletion strains, locus YHR205W, strain SCH9, stronger effect = lower value): 0.675
- normalized growth (S. cerevisiae deletion strains, locus YIL147C, strain SLN1, stronger effect = lower value): 0.943
- normalized growth (S. cerevisiae deletion strains, locus YJL095W, strain BCK1, stronger effect = lower value): 0.403 (active)
- normalized growth (S. cerevisiae deletion strains, locus YJL128C, strain PBS2, stronger effect = lower value): 0.893
- normalized growth (S. cerevisiae deletion strains, locus YJL157C, strain FAR1, stronger effect = lower value): 0.872
- normalized growth (S. cerevisiae deletion strains, locus YJR016C, strain ILV3, stronger effect = lower value): 0.941
- normalized growth (S. cerevisiae deletion strains, locus YJR066W, strain TOR1 (second series), stronger effect = lower value): 0.848
- normalized growth (S. cerevisiae deletion strains, locus YJR066W, strain TOR1, stronger effect = lower value): 0.797
- normalized growth (S. cerevisiae deletion strains, locus YKL048C, strain ELM1, stronger effect = lower value): 0.923
- normalized growth (S. cerevisiae deletion strains, locus YKL067W, strain YNK1, stronger effect = lower value): 0.893
- normalized growth (S. cerevisiae deletion strains, locus YKL101W, strain HSL1, stronger effect = lower value): 0.916
- normalized growth (S. cerevisiae deletion strains, locus YKL193C, strain SDS22, stronger effect = lower value): 0.93
- normalized growth (S. cerevisiae deletion strains, locus YKL203C, strain TOR2, stronger effect = lower value): 0.622 (active)
- normalized growth (S. cerevisiae deletion strains, locus YLR113W, strain HOG1, stronger effect = lower value): 0.915
- normalized growth (S. cerevisiae deletion strains, locus YLR133W, strain CKI1, stronger effect = lower value): 0.863
- normalized growth (S. cerevisiae deletion strains, locus YLR403W, strain SFP1, stronger effect = lower value): 0.614 (active)
- normalized growth (S. cerevisiae deletion strains, locus YML070W, strain DAK1, stronger effect = lower value): 0.868
- normalized growth (S. cerevisiae deletion strains, locus YMR001C, strain CDC5, stronger effect = lower value): 0.936
- normalized growth (S. cerevisiae deletion strains, locus YMR205C, strain PFK2 (second series), stronger effect = lower value): 0.862
- normalized growth (S. cerevisiae deletion strains, locus YMR277W, strain FCP1, stronger effect = lower value): 0.933
- normalized growth (S. cerevisiae deletion strains, locus YNL006W, strain LST8, stronger effect = lower value): 0.945
- normalized growth (S. cerevisiae deletion strains, locus YNL020C, strain ARK1, stronger effect = lower value): 0.82
- normalized growth (S. cerevisiae deletion strains, locus YNL161W, strain CBK1, stronger effect = lower value): 0.942
- normalized growth (S. cerevisiae deletion strains, locus YNL183C, strain NPR1, stronger effect = lower value): 0.784
- normalized growth (S. cerevisiae deletion strains, locus YNL207W, strain RIO2, stronger effect = lower value): 0.935
- normalized growth (S. cerevisiae deletion strains, locus YNL222W, strain SSU72, stronger effect = lower value): 0.947
- normalized growth (S. cerevisiae deletion strains, locus YNL307C, strain MCK1 (second series), stronger effect = lower value): 0.902
- normalized growth (S. cerevisiae deletion strains, locus YOL078W, strain AVO1, stronger effect = lower value): 0.937
- normalized growth (S. cerevisiae deletion strains, locus YOL136C, strain PFK27, stronger effect = lower value): 0.865
- normalized growth (S. cerevisiae deletion strains, locus YOR061W, strain CKA2, stronger effect = lower value): 0.87
- normalized growth (S. cerevisiae deletion strains, locus YOR119C, strain RIO1, stronger effect = lower value): 0.848
- normalized growth (S. cerevisiae deletion strains, locus YOR231W, strain MKK1, stronger effect = lower value): 0.964
- normalized growth (S. cerevisiae deletion strains, locus YOR329C, strain SCD5, stronger effect = lower value): 0.946
- normalized growth (S. cerevisiae deletion strains, locus YPL031C, strain PHO85, stronger effect = lower value): 0.84
- normalized growth (S. cerevisiae deletion strains, locus YPL153C, strain RAD53, stronger effect = lower value): 0.841
- normalized growth (S. cerevisiae deletion strains, locus YPL204W, strain HRR25, stronger effect = lower value): 0.807
- normalized growth (S. cerevisiae deletion strains, locus YPL209C, strain IPL1, stronger effect = lower value): 0.941
- normalized growth (S. cerevisiae deletion strains, locus YPL256C, strain CLN2, stronger effect = lower value): 0.917
- normalized growth (S. cerevisiae deletion strains, locus YPR025C, strain CCL1, stronger effect = lower value): 0.948
- normalized growth (S. cerevisiae deletion strains, locus YPR106W, strain ISR1, stronger effect = lower value): 0.946
- normalized growth (S. cerevisiae deletion strains, locus YPR111W, strain DBF20, stronger effect = lower value): 0.951
- normalized growth (S. cerevisiae deletion strains, strain NNK1, stronger effect = lower value): 0.946
- normalized growth (S. cerevisiae deletion strains, strain TSCII, stronger effect = lower value): 0.939
